This is part of a sample that, as a whole, favours compounds with a hit. Of some 83,000 tested, about 20% had one in any assay.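 Testing used 96-well plates and a 48-hour single-concentration exposure. Example: -40 means 40% of the starting cells died.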 Values without a mark were called inactive. Activity calls are given as the source filed them.
System: OVCAR-3 ovarian
Assay: NCI-60 one-dose screen, 48 h (100 = growth as untreated, 0 = no growth, -100 = all killed)
Settings: 10 µM unless noted
Method: Growth inhibition of the OVCAR-3 human tumor cell line is measured as a screen for anti-cancer activity. Cells are grown in 96 well plates and exposed to the test compound for 48 hours. Compounds are tested at a single concentration, which is 10^-5 M for most compounds. The reported endpoint is percent growth (GI% or GIPRCNT), where numbers from 0 - 100% represent growth inhibition, and numbers from -100% - 0 represent cell death. For example, a value of 40 represents 60% growth inhibition. A value of 0 means no net growth occurred over the course of the experiment. A value of -40 indicates 40% of cells at the beginning of the experiment died by the end of the experiment. A value of -100 means all cells are dead at the end of the experiment.
NCI-60 Human Tumor Cell Lines Screen was performed using the standard one-dose NCI protocol, which is described in more detail at https://dtp.cancer.gov/discovery_development/nci-60/default.htm.
Compounds with GIPRCNT values below 10 were considered active. Activity score was based on GIPRCNT using the following formula: […]
Score is 0 for GIPRCNT values of 100 or above, 50 for GIPRCNT values of 0, and 100 for GIPRCNT values of -100.

Compared with CCN(CC)CCOc1ccc(C2=C(c3ccccc3)CCc3cc(OC)ccc32)cc1, COc1ccc(-c2cc(Cc3cccs3)c(=O)n(Cn3ccc4ccccc43)n2)cc1 is higher in growth: 12.7% for the first, 111% for the second.

Going from CN(CC(=O)Nc1nc2ccccc2[nH]1)S(=O)(=O)c1ccc(Cl)cc1 to CCn1c2ccccc2c2ccc(C(C)=O)cc21, the growth rises from 91% to 112%.

Going from Cc1cc2cn3c4cccnc4[nH]c(=O)c3c2cc1C to COc1ccc2c(c1)nc(N)c1c3ccccc3cn21, the growth rises from 29.5% to 79.3%.

First: COc1cc(/C=C/C(=O)Nc2ccc3c(c2)/C(=C\c2cccn2C)C(=O)N3)cc(OC)c1OC
Second: COc1cc(/C=C/C(=O)N2CCN(C(=O)/C=C/c3ccccc3)CC2)cc(OC)c1OC
The growth of the first is lower: 41.7% for the first, 120% for the second.

Going from CCCCCCCCCCCCCCCCCc1nccn1CCO to CCCCCCCC/C=C\CCCCCCCCOc1ccccc1CC(=O)NCC[N+]1(C)CCCC1, the growth rises from 86.2% to 91.8%.

Compared with O=C1NCC(Nc2ccc(Br)cc2Cl)C(=O)N1 (stereo not given), CC1(C)OC(=O)C(=Cc2ccccc2Br)C(=O)O1 is lower in growth: 114% for the first, 106% for the second.

Compared with Cc1cc(C)c(OC(=O)CSc2nc3ccccc3c(=O)n2CCc2ccccc2)cc1C, CSc1nnc(C2=CC(=O)c3ccccc3C2=O)n1-c1ccccc1 is lower in growth: 99% for the first, 91.6% for the second.

Going from COC(=O)c1ccc2c(c1)nc(-c1ccc(O)c(OC)c1)n2-c1cc(C(C)(C)C)[nH]n1 to COc1ccc(C2=NN(C(C)=O)C(c3cc(OC)c(OC)c(OC)c3)C2)cc1 (stereo not given), the growth falls from 98.1% to 88.6%.

Going from NC(=O)N/N=C/c1ccc(Br)o1 to Oc1ccccc1/C=N\Nc1ccccc1, the growth falls from 113% to 79.1%.

First: Nc1nc(Cl)c2[nH]cnc2n1
Second: Cn1cc(-c2nc(-c3c[nH]c4ncc(F)cc34)cs2)c2cccnc21
The growth of the first is higher: 125% for the first, 117% for the second.

Compared with CC(C)c1nc(N(C)S(C)(=O)=O)nc(-c2ccc(F)cc2)c1/C=C/[C@@H](O)C[C@@H](O)CC(=O)O, COc1ccc(Cn2c(NCCCN(C)C)nc(=O)n(Cc3ccc(F)cc3)c2=O)cc1 is lower in growth: 99.4% for the first, 87% for the second.

Going from CCC(c1ccccc1)c1noc(CCN(CC)CC)n1 (stereo not given) to CSC1=Nc2c(c(C)c(-c3ccccc3)n2CCCN2CCCCC2)C2=NC(=O)C[C@H](C)N12, the growth falls from 115% to 24.5%.

Compared with Cc1cc(NC(=O)c2ccc(N)cc2)ccc1N=Nc1ccc2c(O)c(N=Nc3ccc(Cl)c(S(=O)(=O)O)c3)c(S(=O)(=O)O)cc2c1, COc1ccc(-c2cncn2-c2ccc(-c3nc4cc(OC)c(OC)c(OC)c4s3)cc2)cc1N is lower in growth: 85.9% for the first, 44.2% for the second.

First: CCC(C)(C)C(=O)O[C@H]1C[C@@H](C)C=C2C=C[C@H](C)[C@H](CC[C@@H]3C[C@@H](O)CC(=O)O3)[C@H]21
Second: C=C(C)[C@H]1CC/C(C)=C/CC[C@]2(C)O[C@H]2CC/C(C=O)=C\C1O (stereo not given in full)
The growth of the first is lower: 85.7% for the first, 124% for the second.

Going from N=c1ccn2c(n1)O[C@@H]1[C@@H](O)[C@H](CO)O[C@@H]12 to C=C(C)[C@H]1CC/C(C)=C/CC[C@]2(C)O[C@H]2CC/C(COC(C)=O)=C\C1=O, the growth rises from 87.5% to 164%.

Going from COc1cc(C2NC(c3ccc(Cl)cc3)C(C)C(=NC(=O)c3cnccn3)C2C)cc(OC)c1OC (stereo not given) to C/C(=N/N=C(N)N)c1ccc(N)cc1, the growth falls from 107% to 93.1%.

For O=C1C[C@@H]2/C(=C(O)\C=C\c3ccccc3)C(=O)C=C[C@@H]2O1, the growth was -46.2% (active).
With CCN(CC)CCCCNc1c2ccccc2[n+](C)c2c1[nH]c1ccccc12 the growth was -13.6% (active).
In the case of COc1ccc(C2CC(c3cccc(Nc4ccnc5cc(Cl)ccc45)c3)=NN2C=O)cc1 (stereo not given), the growth is reported as -22.7% (active).
With COc1cccc(C2C(C#N)=C(N)Oc3cc(OC)ccc32)c1 (stereo not given) the growth was -28.9% (active).
With Cc1ccc2c(c1)C(=O)/C(=C/c1ncc([N+](=O)[O-])n1C)O2 the growth was -46.9% (active).
Cc1ccc(C=C2C(Cl)=C(Cl)C(Cl)=C2Cl)cc1 was tested, and the growth was -85.1% (active).
For c1cncc(CNc2ccccc2-c2nnc(Nc3ccc4c(c3)OCO4)o2)c1, the growth was -22% (active).

For CCCc1cc(=O)n2c(C(=O)Nc3ccccc3OC)c(C(=O)Nc3ccc(F)cc3)sc2n1, the growth was 51.3% [30 µM].
